# Assay outcomes from PubChem BioAssay.
# HT1080 IDH1KD tx: HT-1080 IDH1 knockdown cell toxicity (counter line) | HT-1080 IDH1 knockdown viability, ATP luminescence, 48 h | Potency, µM (highest dose often 46.1 µM), without a hit: at the highest dose activity, negative = toxicity, actives largely listed as cytotoxic | 2% of 360,000 active | AID 686971;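 also: potency is read from the fitted curve at half-maximal effect; 0% = DMSO wells and -100% = cell-free medium wells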
#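 % activity derives from luminescence (CellTiter-Glo), normalised to DMSO and no-cell wells. HT-1080-IDH1KD cells, 750/well, had 48 h compound exposure at 37 °C.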
# TDP1 cell CPT: DT40-hTDP1 cell growth loss with CPT | Potency, µM (series often up to 46.2 µM), inactives show at the highest dose activity change, negative = growth inhibition, usual class: inhibitors | 12% of 420,000 active | chicken DT40 Tdp1-/-;hTDP1 cells + 20 nM CPT, ATP luminescence, 48 h; also: potency is read from the fitted curve at half-maximal effect; nearly all actives have a fitted effect of over 55% in size
#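 Chicken DT40 Tdp1-/- cells stably complemented with human TDP1 were seeded at 400 cells/well in medium containing 20 nM camptothecin, exposed to pin-transferred compounds, and grown at 37 °C for at least 48 hr. Viability was read as ATP luminescence.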
# DT40 TDP1 no CPT: qHTS for Inhibitors of human tyrosyl-DNA phosphodiesterase 1 (TDP1): qHTS in cells in absence of CPT | DT40 Tdp1-/- hTDP1 cells, no CPT, ATP luminescence, 48 h | Potency, µM (titrated, usually from 46.2 µM), inactives show top-dose activity change, negative = growth inhibition, most hits filed as inhibitors | 15% of 420,000 active; also: potency is read from the fitted curve at half-maximal effect; nearly all actives have a fitted effect of over 55% in size
#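 A cellular qHTS used chicken DT40 cells lacking endogenous Tdp1 but carrying stably transfected human TDP1. Compounds were applied without camptothecin, and cell growth kinetics were judged by ATP-dependent luminescence after ≥48 hr.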
# ELG1 repair inh: inhibitors of ELG1-dependent DNA repair in HEK293T cells | 2.3% of 330,000 active | AID 504467 | HEK293T ELG1-luciferase reporter, luminescence, 16 h; DNA damage induced by 5-fluorouridine | Potency, µM (highest dose often 46.1 µM), inactives show at the top dose activity change, negative = inhibition, most hits filed as inhibitors; also: potency is read from the fitted curve at half-maximal effect; nearly all actives have a fitted effect of over 55% in size
#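 Quantitative HTS, concentration-response format. 2,000 cells/well co-treated with 5-fluorouridine and compound, 16 hr in 5% CO2 at 37 °C; ONE-Glo luminescence read after 30 min.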
# HT1080-NT tox: kills 2HG-producing HT-1080-NT fibrosarcoma cells; Potency, µM (titrated, usually from 46.1 µM), for inactives: at the top dose activity, negative = less viability, most hits filed as cytotoxic; 1.6% of 360,000 active; AID 686970; HT-1080-NT fibrosarcoma viability, CellTiter-Glo ATP luminescence, 48 h;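 also: NT is the 2HG producing partner of a matched IDH1 knockdown line; potency is read from the fitted curve at half-maximal effect; 0% = DMSO-treated cells and -100% = media-only wells without cells; nearly all actives have a fitted effect of over 55% in size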
#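 750 cells/well, RPMI + 5% FBS; 2 h settle, compound pin-transfer, 48 h at 37 degrees C. CellTiter-Glo 10 min RT, luminescence. Normalized to DMSO and media-only wells.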
# IL1B secr inh: inflammasome signaling inhibition, IL-1 beta readout; THP-1 LPS/ATP IL-1B secretion, AlphaLISA, 16 h; stronger effect = lower value; activity change, % at 57.5 µM; 4.7% of 360,000 active; in the data active = activity change below about -50%; inconclusive = mostly about -30% to -49%
#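 Secreted IL-1B measured by AlphaLISA bead assay after 16 h compound exposure of THP-1 cells; compounds (final up to 57.5 uM) added 1 h before LPS (250 ng/mL) and ATP (1.25 mM) stimulation; lower signal means less secretion.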
# Numbers without * were called inactive; ? = inconclusive; · = not tested or not shown; [ ] = remark or other dose. Shown are actives, neighbours in structure and some others; about 19% of the full set was active somewhere. Unless noted, calls follow the shape of the dose curve; as a rule, active = well fitted curve in the direction sought with a large enough effect; inconclusive = small, poorly fitted or top-dose-only effect, or another doubt; inactive = no such curve, though single readings can be large; an effect the other way counts as inactive or inconclusive. Unless noted, % is scaled to controls: 0 for no effect and ±100 for the full control effect.
SMILES,HT1080 IDH1KD tx,TDP1 cell CPT,DT40 TDP1 no CPT,ELG1 repair inh,HT1080-NT tox,IL1B secr inh
CCOC(=O)c1ccsc1NC(=O)CCS(=O)(=O)c1ccccc1,-15%,?,?,-2%,2%,-82*
O=C(Nc1ccc(S(=O)(=O)N2CCCCC2c2cccnc2)cc1)c1ccc(Br)cc1 (stereo not drawn),·,16µM*,9.2µM*,·,·,·
COc1cccc(-c2onc3ccc(C4(C)OCCO4)cc23)c1,-4%,?,?,?,0%,-87*
Cc1ccn2c(=O)c(NC(=O)c3cccc([N+](=O)[O-])c3C)c(C)nc2c1,·,15µM*,18µM*,·,·,·
CCOC(=O)NC(NC(=S)Nc1ccc(OC)cc1)C(Cl)(Cl)Cl (stereo not drawn),-4%,0%,-2%,12%,1%,-16
O=C(NCCc1ccccc1)Nc1ccc2c(c1)OCO2,4%,-14%,-27%,?,3%,6
O=C1C(NS(=O)(=O)c2ccc(Cl)cc2)=C(N2CCCCC2)C(=O)c2ccccc21,?,26µM*,18µM*,-25%,?,?
C=C[C@]1(C)C=C2CCC3[C@](C)(CCC[C@@]3(C)C(=O)O)C2CC1 (stereo partly drawn),-11%,-28%,?,1%,-2%,3
O=[N+]([O-])c1ccc2nc(N3CCCC3)sc2c1,2%,?,18µM*,?,13%,-6
COC(=O)c1c(NC(=O)C2COc3ccccc3O2)sc2c1CCN(Cc1ccccc1)C2 (stereo not drawn),0%,16µM*,21µM*,?,-1%,-3
CCOc1ccc2c(c1)c(N=NC(N)=S)c(O)n2C,-5%,-5%,7%,-8%,-3%,-2
COc1ccccc1CN(CC(=O)NCc1ccc(F)cc1)C(=O)c1csnn1,-2%,-7%,-24%,-4%,-2%,-7
O=C(Cc1n[nH]c(=O)c2ccccc12)OCC(=O)c1ccc2c(c1)OCCO2,8.2µM*,0.92µM*,1.3µM*,?,?,64
COc1ccc(Nc2nc(N3CCCCC3)c3ccccc3n2)cc1,?,18µM*,18µM*,-1%,-25%,-101*
O=C(Cn1c(=O)nc(-c2ccccc2)c2cc(Cl)ccc21)NCCCc1ccccc1,·,-3%,-26%,·,·,·
CCOc1ccc2nc(Cl)c(CN(C(C)=O)C3CCCCC3)cc2c1,11%,-8%,-3%,-13%,23%,0
O=C(NCC1CCCO1)c1cccc(Oc2ccc([N+](=O)[O-])cc2Cl)c1 (stereo not drawn),-5%,?,21µM*,?,-7%,6
Cc1nc(Nc2ccc(Cl)c(Cl)c2)sc1C(=O)Nc1ccccc1,-23%,6.5µM*,15µM*,?,?,-26
O=C(Nc1nc(COc2ccccc2)cs1)C12CC3CC(CC(C3)C1)C2,?,22µM*,?,?,6.3µM*,-28
CC(=O)CSc1nc2nccnc2[nH]1,8%,0%,2%,·,-3%,15
Cc1nn(CCCC(=O)NCc2ccc(F)cc2)c(C)c1[N+](=O)[O-],4%,-14%,-21%,-2%,0%,21
Cc1ccc(C(=O)Nc2ccccc2N2CCCCC2)cc1[N+](=O)[O-],2%,?,16µM*,?,10%,79
CCN(CC)c1ccc(/C=C/c2cccc[n+]2C)c(OC)c1,?,1.2µM*,0.052µM*,-9%,?,-92*
O=C(CCN1C(=O)/C(=C/c2cccs2)SC1=S)N1CCCCC1,?,5.8µM*,7.3µM*,?,?,-104*
CC1CCCN(C(c2cccs2)c2nnnn2Cc2ccccc2)C1 (stereo not drawn),-12%,?,?,24%,-25%,-23
SMILES,HT1080 IDH1KD tx,TDP1 cell CPT,DT40 TDP1 no CPT,ELG1 repair inh,HT1080-NT tox,IL1B secr inh
COc1ccccc1-c1cnc(C(O)c2cc(Cl)cc(Cl)c2)[nH]1 (stereo not drawn),?,21µM*,?,·,2%,-5
O=C(COc1cc(F)ccc1[N+](=O)[O-])NCC1CCCO1 (stereo not drawn),-2%,-15%,20%,1%,-1%,10
Cc1ccc(NC(=O)CCCc2ccccc2)nc1,-2%,-3%,-9%,?,-4%,-15
O=C(Nc1cc(Cl)cc(Cl)c1)c1cc(S(=O)(=O)N2CCC3(CC2)OCCO3)ccc1F,·,21µM*,?,·,·,·
COc1ccc(Cc2nnc(SCC(=O)Nc3ncc(C)s3)o2)cc1,-4%,-1%,-9%,-3%,-4%,10
COc1ccc(-c2oc3ccc(-c4ccc5c(c4)OCO5)cc3c2-c2ccc(OC)nc2)cc1,12%,?,?,·,3%,-14
Cc1ccc2cc(C#N)c(N3CCN(C(=O)c4ccccc4)CC3)nc2c1,-7%,21µM*,10µM*,?,0%,?
CN(Cc1ccccc1)C(=O)c1ncn2c1c(=O)[nH]c1cccnc12,9%,3%,4%,·,5%,7
COc1cc(-c2noc(C)c2C(=O)N[C@@H](CO)Cc2ccccc2)cc(OC)c1OC,7%,?,?,·,5%,17
COc1ccc(N(CC(=O)N2CCN(Cc3ccccc3)CC2)S(C)(=O)=O)c(OC)c1,12%,?,13µM*,-7%,10%,0
c1ccc(Oc2ccccc2-c2cc(NCCc3cccnc3)n3nccc3n2)cc1,1%,18µM*,?,·,?,17
CCOC(=O)C1=CCN(S(=O)(=O)c2ccccc2F)C1c1cccc(F)c1 (stereo not drawn),-10%,?,?,·,12%,53
Cc1cc(C(=O)N2CCN(c3ccccc3O)CC2)c(C)o1,1%,1%,-11%,23%,7%,-5
